# Results from PubChem BioAssay.
# The source made the active and inactive calls. Unless noted, how the calls were made is not given here.
# Assays:
# [1] = liver-stage malaria parasite load reduction – cell-based, known kinase inhibitor set, luminescence, hepatoma host viability (AID 624392); details: Plasmodium liver stage in hepatoma cells, luciferase luminescence, concentration not given here; liver cell % of control: measured here: host liver cell viability; parasite % of control: stronger effect = lower value;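 further: infected cells incubated roughly two days before readout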
# [2] = altered dexamethasone sensitivity, NF-kB reporter, cell-based, luciferase, IL-1B stimulus (AID 624486); details: IL-1B + dexamethasone, luminescence; percent of negative control (+Dex): actives lie on both sides, concentration not given here; z-score: measured here: IL-1B alone, no Dex;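 on percent of negative control (+Dex): 100% = mean signal of vehicle control wells on the plate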
# [3] = C. elegans survival during P. aeruginosa infection – whole organism (AID 651566);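 further: tested at 14 µM; sign flipped so higher z means a lower ratio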; details: C. elegans killed by P. aeruginosa, survival ratio
# [4] = pro-inflammatory signaling induction in mouse macrophages – cell-based, murine, luminescence (AID 652131); details: murine macrophage pro-inflammatory reporter, stronger effect = higher value
# [5] = inducers of IRF3 signaling, differentiated THP-1 – cell-based, PMA-stimulated THP-1, luminescence (AID 1053176); details: PMA-differentiated THP-1, IRF3 reporter luminescence; stronger effect = higher value
# [6] = MELAS cybrid and Rieske KO viability enhancers – cell-based, MELAS cybrids, Rieske KO mouse fibroblasts, CellTiter-Glo, primary screen (AID 1508586;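 active means mean z-score across replicates of 1.96 or higher in either the MELAS or the Rieske mutant cell line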;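 further: z relative to plate mean and SD of compound and empty wells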); details: low glucose
# [7] = Wnt pathway potentiators raising nuclear beta-catenin – imaging, WNT3A-conditioned medium, mouse C2C12, NPC library, primary screen (AID 1117326; in the data active means nuclear beta-catenin stimulation mostly above about 4.2%, no sharp cut-off; inactive means mostly below about 10%); details: stronger effect = higher value
# [8] = stimulators of insulin release from INS-1E, primary screen, cell-based, 5 mM glucose, NPC library (AID 1117329;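 active means compound raises insulin release from rat beta cells at 5 mM glucose, no numeric limit stated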); details: rat INS-1E insulin secretion, at 10 µM, stronger effect = higher value
# [9] = growth inhibition of GSK3B-pretreated HCT116 cells – cell-based, CellTiter-Glo, 0.2 to 20 µM (AID 1117336;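 active means compounds lowering colon cancer cell viability after pretreatment blocking the GSK3B kinase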); details: HCT116 viability after GSK3B inhibitor, at 20 µM, stronger effect = higher value
# [10] = inhibition of endothelial tube formation, primary screen, imaging, VEGF stimulated, CD31 staining, tube area, NPC library (AID 1117340;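 active means compound that reduces growth-factor-driven endothelial tube area in a mixed cell culture, no cutoff stated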); details: VEGF-stimulated ADSC/ECFC co-culture, at 10 µM, stronger effect = higher value
# [11] = GLP1 release stimulators, primary, NCI-H716, NPC library (AID 1117341;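 active means compound raises GLP1 secretion from the human gut endocrine cells, with no numeric limit stated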); details: NCI-H716 cells, at 10 µM, stronger effect = higher value
# [12] = HCT116 colon cancer cell growth inhibition, primary screen, CellTiter-Glo luminescence, NPC library (AID 1117342;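 active means compounds that lower survival of HCT116 colon cancer cells in the luminescence readout, no numeric limit stated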); details: at 20 µM (top of the series)
# [13] = reduced SW480 viability measured with CellTiter-Glo, NPC library, primary (AID 1117343;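 active means compounds that lower viability of the colon cancer cells in the luminescence readout, with no numeric limit stated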); details: CellTiter-Glo luminescence; at 20 µM (top of the series)
# [14] = NPC library primary testing for decreased DLD-1 cell viability via CellTiter-Glo (AID 1117346;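 active means compounds that lower survival of DLD-1 colon cancer cells in the luminescence readout, no cutoff given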); details: DLD-1 viability, CellTiter-Glo luminescence; at 20 µM (top of the series)
# [15] = MELAS cybrid survival, CellTiter-Glo 48 h, stronger effect = higher value
# [16] = Rieske KO mouse fibroblast survival, CellTiter-Glo 72 h
structure (smiles),measurement,setting,value
COc1ccccc1Oc1nccc(-c2c(-c3ccc(F)cc3)ncn2C2CCNCC2)n1,liver cell % of control,[1],89.7%
same,parasite % of control,[1],136% (inactive)
same,percent of negative control (+Dex),[2],104% (inactive)
same,z-score,[2],0.275
same,z-score,[3],0.105 (inactive)
same,z-score,[4],0.324 (inactive)
same,fraction signal,[5],0.001 (inactive)
same,z-score,[6]; [15],-0.339 (inactive)
same,z-score,[6]; [16],-0.367
CC(C)=CCCC(C)=CCCC(C)=CCCC(C)=CCC1=C(C)C(=O)c2ccccc2C1=O,nuclear beta-catenin stimulation,[7]; at 10 µM,-0.4% (inactive)
same,nuclear beta-catenin stimulation,"[7]; stimulation, at 2 µM",0%
same,insulin secretion stimulation,[8],0.5% (inactive)
same,viability decrease,[9],27.6% (inactive)
same,tube area decrease,[10],3.6% (inactive)
same,GLP1 secretion stimulation,[11],-0.8% (inactive)
same,inhibition of viability,[12],37.8% (inactive)
same,viability decrease (inhibition),[13],12.3% (inactive)
same,viability decrease (inhibition),[14],11.1% (inactive)
Cc1cccc(C)c1NC(=O)CN(CC(=O)O)CC(=O)O,nuclear beta-catenin stimulation,[7]; at 10 µM,0.4% (inactive)
same,nuclear beta-catenin stimulation,"[7]; stimulation, at 2 µM",0.2%
same,insulin secretion stimulation,[8],-2.1% (inactive)
same,viability decrease,[9],-0.05% (inactive)
same,tube area decrease,[10],-22.7% (inactive)
same,GLP1 secretion stimulation,[11],1.6% (inactive)
same,inhibition of viability,[12],2.2% (inactive)
same,viability decrease (inhibition),[13],43.5% (inactive)
same,viability decrease (inhibition),[14],8.9% (inactive)
Cc1cc(O)c(C(C)C)cc1Cl,nuclear beta-catenin stimulation,[7]; at 10 µM,-0.5% (inactive)
same,nuclear beta-catenin stimulation,"[7]; stimulation, at 2 µM",1.2%
same,insulin secretion stimulation,[8],-0.9% (inactive)
same,viability decrease,[9],36.1% (inactive)
same,tube area decrease,[10],-10.5% (inactive)
same,GLP1 secretion stimulation,[11],29.3% (active)
same,inhibition of viability,[12],-9.5% (inactive)
same,viability decrease (inhibition),[13],22% (inactive)
same,viability decrease (inhibition),[14],19.5% (inactive)
Fc1ccc(-c2ncn(C3CCNCC3)c2-c2ccnc(Oc3cccc(C(F)(F)F)c3)n2)cc1,liver cell % of control,[1],97%
same,parasite % of control,[1],156% (inactive)
same,percent of negative control (+Dex),[2],97% (inactive)
same,z-score,[2],0.355
same,z-score,[3],0.19 (inactive)
same,z-score,[4],-0.64 (inactive)
same,fraction signal,[5],0.0045 (inactive)
same,z-score,[6]; [15],-0.429 (inactive)
same,z-score,[6]; [16],-0.412
CC1(C)O[C@@H]2C[C@H]3[C@@H]4CCC5=CC(=O)C=C[C@]5(C)[C@@H]4[C@@H](O)C[C@]3(C)[C@]2(C(=O)CO)O1,nuclear beta-catenin stimulation,[7]; at 10 µM,0.6% (inactive)
same,nuclear beta-catenin stimulation,"[7]; stimulation, at 2 µM",1.2%
same,insulin secretion stimulation,[8],-1% (inactive)
same,viability decrease,[9],-46.1% (inactive)
same,tube area decrease,[10],4.9% (inactive)
same,GLP1 secretion stimulation,[11],1.2% (inactive)
same,inhibition of viability,[12],-6.5% (inactive)
same,viability decrease (inhibition),[13],-17.7% (inactive)
same,viability decrease (inhibition),[14],-7.4% (inactive)
Cc1[nH]nc2c1N=C(c1ccccc1Cl)c1cc([N+](=O)[O-])ccc1N2,liver cell % of control,[1],92.3%
same,parasite % of control,[1],32.5% (inactive)
same,percent of negative control (+Dex),[2],104% (inactive)
same,z-score,[2],-1.15
same,fraction signal,[5],-0.0135 (inactive)
Cc1ccc(O)c(-n2nc3ccccc3n2)c1,nuclear beta-catenin stimulation,[7]; at 10 µM,-0.7% (inactive)
same,nuclear beta-catenin stimulation,"[7]; stimulation, at 2 µM",-0.3%
same,insulin secretion stimulation,[8],-1.4% (inactive)
same,viability decrease,[9],8.75% (inactive)
same,tube area decrease,[10],-28.1% (inactive)
same,GLP1 secretion stimulation,[11],4.2% (inactive)
same,inhibition of viability,[12],-0.8% (inactive)
same,viability decrease (inhibition),[13],40.7% (inactive)
same,viability decrease (inhibition),[14],13.8% (inactive)
CS(=O)(=O)CCNCc1ccc(-c2ccc3ncnc(Nc4ccc(OCc5ccccc5)c(Br)c4)c3c2)o1,liver cell % of control,[1],107%
same,parasite % of control,[1],127% (inactive)
same,percent of negative control (+Dex),[2],82% (inactive)
same,z-score,[2],-0.54
same,z-score,[3],0.135 (inactive)
same,z-score,[4],2.09 (inactive)
same,fraction signal,[5],0.0015 (inactive)
same,z-score,[6]; [15],0.203 (inactive)
same,z-score,[6]; [16],-0.567
CC(C)C(=O)Nc1cccc(C(F)(F)F)c1,nuclear beta-catenin stimulation,[7]; at 10 µM,1% (inactive)
same,nuclear beta-catenin stimulation,"[7]; stimulation, at 2 µM",1.2%
same,insulin secretion stimulation,[8],2.1% (inactive)
same,viability decrease,[9],9.3% (inactive)
same,tube area decrease,[10],-5.2% (inactive)
same,GLP1 secretion stimulation,[11],4.8% (inactive)
same,inhibition of viability,[12],0.9% (inactive)
same,viability decrease (inhibition),[13],-24.6% (inactive)
same,viability decrease (inhibition),[14],-1% (inactive)
O=C(O)c1ccc(Oc2nccc(-c3c(-c4ccc(F)cc4)ncn3C3CCNCC3)n2)cc1,liver cell % of control,[1],104%
same,parasite % of control,[1],117% (inactive)
same,percent of negative control (+Dex),[2],97% (inactive)
same,z-score,[2],-0.04
same,z-score,[3],-0.625 (inactive)
same,z-score,[4],0.424 (inactive)
same,fraction signal,[5],0.0015 (inactive)
same,z-score,[6]; [15],-0.0801 (inactive)
same,z-score,[6]; [16],-0.396
Cc1ccc(NC(=O)c2ccnc(N3CCOCC3)c2)cc1-c1ccc(C(=O)NCC2CC2)cc1,liver cell % of control,[1],100%
same,parasite % of control,[1],95.1% (inactive)
same,percent of negative control (+Dex),[2],102% (inactive)
same,z-score,[2],1.12
same,z-score,[3],0.01 (inactive)
same,z-score,[4],-0.216 (inactive)
same,fraction signal,[5],-0.0075 (inactive)
same,z-score,[6]; [15],-0.365 (inactive)
same,z-score,[6]; [16],-0.395
O=S1CCN(Cc2ccc(-c3ccc4ncnc(Nc5ccc(OCc6cccc(F)c6)c(Cl)c5)c4c3)o2)CC1,liver cell % of control,[1],103%
same,parasite % of control,[1],99.6% (inactive)
same,percent of negative control (+Dex),[2],74.5% (inactive)
same,z-score,[2],-1.72
same,z-score,[3],-0.375 (inactive)
same,z-score,[4],13.5 (active)
same,fraction signal,[5],-0.007 (inactive)
same,z-score,[6]; [15],0.445 (inactive)
same,z-score,[6]; [16],-0.225
CCOC(=O)c1ccc(O)c(O)c1,nuclear beta-catenin stimulation,[7]; at 10 µM,4.9% (inactive)
same,nuclear beta-catenin stimulation,"[7]; stimulation, at 2 µM",3.4%
same,insulin secretion stimulation,[8],4% (inactive)
same,viability decrease,[9],88.4% (active)
same,tube area decrease,[10],24% (inactive)
same,GLP1 secretion stimulation,[11],-0.3% (inactive)
same,inhibition of viability,[12],63.9% (active)
same,viability decrease (inhibition),[13],77.7% (active)
same,viability decrease (inhibition),[14],56.4% (active)
Cc1cccc(Oc2nccc(-c3c(-c4ccc(F)cc4)ncn3C3CCNCC3)n2)c1C,liver cell % of control,[1],58.8%
same,parasite % of control,[1],99.5% (inactive)
same,percent of negative control (+Dex),[2],104% (inactive)
same,z-score,[2],0.6
same,z-score,[3],-0.775 (inactive)
same,z-score,[4],8.3 (active)
same,fraction signal,[5],-0.0055 (inactive)
same,z-score,[6]; [15],-0.134 (inactive)
same,z-score,[6]; [16],-0.269
CCS(=O)(=O)c1ccc(OC)c(Nc2ncc(-c3cccc(F)c3)o2)c1,liver cell % of control,[1],140%
same,parasite % of control,[1],19.6% (inactive)
same,percent of negative control (+Dex),[2],84.5% (inactive)
same,z-score,[2],-0.335
same,z-score,[3],-0.615 (inactive)
same,z-score,[4],-0.303 (inactive)
same,fraction signal,[5],-0.0005 (inactive)
same,z-score,[6]; [15],1.69 (inactive)
same,z-score,[6]; [16],-0.478
CCOc1ccc(C(=O)OCCN(CC)CC)cc1,nuclear beta-catenin stimulation,[7]; at 10 µM,-1% (inactive)
same,nuclear beta-catenin stimulation,"[7]; stimulation, at 2 µM",-1.4%
same,insulin secretion stimulation,[8],-0.6% (inactive)
same,viability decrease,[9],6.1% (inactive)
same,tube area decrease,[10],-2.2% (inactive)
same,GLP1 secretion stimulation,[11],1.9% (inactive)
same,inhibition of viability,[12],43.8% (inactive)
same,viability decrease (inhibition),[13],20.4% (inactive)
same,viability decrease (inhibition),[14],8.4% (inactive)
